From PubChem BioAssay (NCATS)
Records with an inconclusive call do not appear. Activity calls are given as the source filed them. The call rests on the fitted dose curve; in most records, active means well fitted curve in the direction sought with a large enough effect; inconclusive means small, poorly fitted or top-dose-only effect, or another doubt; inactive means no such curve, though single readings can be large; an effect the other way counts as inactive or inconclusive.

Experiments:
[1] = Quantitative High-Throughput drug screen in 47 multiple myeloma cell lines against the NCATS MIPE library collection: AMO1_DSMZ cell viability assay (AID 1918927; further: nearly all actives have a fitted effect of over 30% in size)
Summary of the method: (§1)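 Approved and investigational drugs from MIPE 4.0 were added by pin tool to 500 cells per well. After 48 hours at 37C, ATP-based CellTiter-Glo luminescence indicated remaining viability.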

[2] = Quantitative High-Throughput drug screen in 47 multiple myeloma cell lines against the NCATS MIPE library collection: ARP1_JJKsccF8 cell viability assay (AID 1918928; further: nearly all actives have a fitted effect of over 40% in size)
Summary of the method: (§2)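 Viability screen: myeloma cells (500/well) incubated 48 h at 37 °C, humidified 5% CO2, with pinned library compounds; CellTiter-Glo added, luminescence read; DMSO wells set 100%, medium-only wells 0%.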

[3] = Quantitative High-Throughput drug screen in 47 multiple myeloma cell lines against the NCATS MIPE library collection: ARD_JJKsccE7 cell viability assay (AID 1918929)
Summary of the method: as §1

[4] = Quantitative High-Throughput drug screen in 47 multiple myeloma cell lines against the NCATS MIPE library collection: Karpas620_DSMZ cell viability assay (AID 1918959); further: nearly all actives have a fitted effect of over 30% in size
Summary of the method: (§3)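 qHTS of the MIPE 4.0 collection: 500 myeloma cells/well, 48 h drug exposure at 37C in 5% CO2, then CellTiter-Glo for 5 min at room temperature before luminescence reading.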

[5] = Quantitative High-Throughput drug screen in 47 multiple myeloma cell lines against the NCATS MIPE library collection: Karpas417_ECACC cell viability assay (AID 1918961); details: Karpas417 myeloma viability, CellTiter-Glo ATP luminescence, 48 h; viability (% of DMSO): at 45.8 µM (top of the series)
Summary of the method: (§4)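 Luminescent ATP measurement with CellTiter-Glo gives viability, scaled between DMSO-only wells (100%) and media-only wells (0%). Cells, 500 per well, faced library compounds for 48 hours at 37C.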

[6] = Quantitative High-Throughput drug screen in 47 multiple myeloma cell lines against the NCATS MIPE library collection: KHM11_PLB cell viability assay (AID 1918962); further: nearly all actives have a fitted effect of over 35% in size
Summary of the method: as §3

[7] = Quantitative High-Throughput drug screen in 47 multiple myeloma cell lines against the NCATS MIPE library collection: INA6_PLB cell viability assay (AID 1918965; further: nearly all actives have a fitted effect of over 55% in size)
Summary of the method: as §4

[8] = Quantitative High-Throughput drug screen in 47 multiple myeloma cell lines against the NCATS MIPE library collection: KMS27_JCRB cell viability assay (AID 1918970); further: nearly all actives have a fitted effect of over 30% in size
Summary of the method: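 Myeloma cells (500 per well) were exposed to MIPE 4.0 compounds for 48 h at 37 °C, 5% CO2; viability was read as ATP luminescence with CellTiter-Glo, normalized to DMSO-only (100%) and media-only (0%) wells.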

[9] = Quantitative High-Throughput drug screen in 47 multiple myeloma cell lines against the NCATS MIPE library collection: KMS12BM_JCRB cell viability assay (AID 1918971); further: nearly all actives have a fitted effect of over 35% in size
Summary of the method: (§5)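 Viability readout: CellTiter-Glo luminescence following 5 min room-temperature incubation with reagent. Prior exposure: 48 h, 37C, humidified 5% CO2, 500 cells per well.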

[10] = Quantitative High-Throughput drug screen in 47 multiple myeloma cell lines against the NCATS MIPE library collection: KMS12PE_JCRB cell viability assay (AID 1918972); further: nearly all actives have a fitted effect of over 30% in size
Summary of the method: as §4

[11] = Quantitative High-Throughput drug screen in 47 multiple myeloma cell lines against the NCATS MIPE library collection: MOLP8_DSMZ cell viability assay (AID 1918977); further: nearly all actives have a fitted effect of over 45% in size
Summary of the method: (§6)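 qHTS format: cells plated (500/well), pin-dosed with MIPE 4.0 compounds, kept 48 h at 37 °C. Readout was CellTiter-Glo luminescence, median RLU.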

[12] = Quantitative High-Throughput drug screen in 47 multiple myeloma cell lines against the NCATS MIPE library collection: NCIH929_DSMZ cell viability assay (AID 1918978); further: nearly all actives have a fitted effect of over 35% in size
Summary of the method: as §6

[13] = Quantitative High-Throughput drug screen in 47 multiple myeloma cell lines against the NCATS MIPE library collection: OCIMY1_PLB cell viability assay (AID 1918979); further: nearly all actives have a fitted effect of over 35% in size
Summary of the method: as §6

[14] = Quantitative High-Throughput drug screen in 47 multiple myeloma cell lines against the NCATS MIPE library collection: JJN3_DSMZ cell viability assay (AID 1918966; further: nearly all actives have a fitted effect of over 50% in size)
Summary of the method: as §1

[15] = Quantitative High-Throughput drug screen in 47 multiple myeloma cell lines against the NCATS MIPE library collection: Karpas25_ECACC cell viability assay (AID 1918968; further: nearly all actives have a fitted effect of over 35% in size)
Summary of the method: as §1

[16] = Quantitative High-Throughput drug screen in 47 multiple myeloma cell lines against the NCATS MIPE library collection: KMS21BM_JCRB cell viability assay (AID 1918974)
Summary of the method: as §1

[17] = Quantitative High-Throughput drug screen in 47 multiple myeloma cell lines against the NCATS MIPE library collection: KMS26_JCRB cell viability assay (AID 1918975); further: nearly all actives have a fitted effect of over 45% in size
Summary of the method: as §5

[18] = Quantitative High-Throughput drug screen in 47 multiple myeloma cell lines against the NCATS MIPE library collection: MMM1_PLB cell viability assay (AID 1918976); details: MMM1 myeloma cells viability, CellTiter-Glo, 48 h; further: nearly all actives have a fitted effect of over 35% in size
Summary of the method: as §6

[19] = Quantitative High-Throughput drug screen in 47 multiple myeloma cell lines against the NCATS MIPE library collection: KMM1_JCRB cell viability assay (AID 1918960); further: nearly all actives have a fitted effect of over 30% in size
Summary of the method: as §2

[20] = Quantitative High-Throughput drug screen in 47 multiple myeloma cell lines against the NCATS MIPE library collection: KMS20_JCRB cell viability assay (AID 1918973); further: nearly all actives have a fitted effect of over 45% in size
Summary of the method: as §1
Potency means the concentration at half of the fitted maximal effect.

CNCC(O)c1ccc(O)cc1 (configuration not stated)
inactive: Potency [1] | Potency [2] | Potency [3] | Potency [4] | Potency [6] | Potency [7] | Potency [8] | Potency [9] | Potency [10] | Potency [11] | Potency [12] | Potency [13]
active: viability (% of DMSO) [5] 80.8%

CNC(=O)N1N=C(c2ccc(N)cc2)c2cc3c(cc2CC1C)OCO3 (configuration not stated)
active: Potency [1] 1.87 µM | Potency [3] 2.35 µM | Potency [5] 1.87 µM | Potency [6] 2.96 µM | Potency [7] 1.18 µM | Potency [14] 1.32 µM | Potency [15] 9.35 µM | Potency [8] 3.32 µM | Potency [10] 2.35 µM | Potency [16] 1.48 µM | Potency [17] 3.32 µM | Potency [18] 14.8 µM
inactive: Potency [13]

C=C(C)[C@H]1Cc2c(ccc3c2O[C@@H]2COc4cc(OC)c(OC)cc4[C@@H]2C3=O)O1
active: Potency [1] 0.469 µM | Potency [2] 0.526 µM | Potency [3] 0.332 µM | Potency [4] 0.296 µM | Potency [19] 0.235 µM | Potency [7] 0.118 µM | Potency [14] 7.43 µM | Potency [15] 0.0469 µM | Potency [8] 0.296 µM | Potency [9] 2.64 µM | Potency [20] 0.332 µM | Potency [16] 0.209 µM | Potency [18] 0.166 µM | Potency [12] 1.87 µM

O=C1CC[C@@]2(O)[C@H]3Cc4ccc(O)c5c4[C@@]2(CCN3CC2CC2)[C@H]1O5
inactive: Potency [2] | Potency [3] | Potency [4] | Potency [19] | Potency [5] | Potency [15] | Potency [8] | Potency [10] | Potency [17] | Potency [12] | Potency [13]
active: Potency [7] 8.33 µM

Cn1c(CCCC(=O)O)nc2cc(N(CCCl)CCCl)ccc21
active: Potency [7] 18.7 µM | Potency [9] 7.43 µM | Potency [17] 5.9 µM | Potency [18] 10.5 µM | Potency [11] 3.32 µM | Potency [12] 13.2 µM
inactive: Potency [3] | Potency [4] | Potency [19] | Potency [8] | Potency [10]

CNC(=O)c1ccc(N2C(=S)N(c3ccc(C#N)c(C(F)(F)F)c3)C(=O)C23CCC3)cc1F
inactive: Potency [2] | Potency [8] | Potency [13]
active: Potency [1] 2.64 µM | Potency [3] 16.6 µM | Potency [4] 18.7 µM | Potency [19] 16.6 µM | Potency [6] 33.2 µM | Potency [7] 16.6 µM | Potency [15] 2.96 µM | Potency [20] 8.33 µM | Potency [17] 18.7 µM | Potency [12] 1.32 µM

CN(C)CCN(C)CCc1ccc(Cl)c(Cl)c1
active: Potency [1] 20.9 µM | Potency [10] 23.5 µM
inactive: Potency [2] | Potency [3] | Potency [4] | Potency [19] | Potency [7] | Potency [14] | Potency [8] | Potency [9] | Potency [20] | Potency [17] | Potency [12]

Fc1ccc(C(OCCN2CCN(CCCc3ccccc3)CC2)c2ccc(F)cc2)cc1
inactive: Potency [1] | Potency [4] | Potency [19]
active: Potency [2] 20.9 µM | Potency [6] 13.2 µM | Potency [7] 13.2 µM | Potency [14] 23.5 µM | Potency [15] 8.33 µM | Potency [9] 14.8 µM | Potency [20] 9.35 µM | Potency [17] 16.6 µM | Potency [18] 14.8 µM | Potency [12] 13.2 µM | Potency [13] 26.4 µM

COc1ccc(C(CN(C)C)C2(O)CCCCC2)cc1 (configuration not stated)
inactive: Potency [2] | Potency [3] | Potency [4] | Potency [15] | Potency [8] | Potency [9] | Potency [17] | Potency [11] | Potency [12] | Potency [13]

COC[C@@H](NC(C)=O)C(=O)NCc1ccccc1
inactive: Potency [1] | Potency [3] | Potency [4] | Potency [19] | Potency [14] | Potency [8] | Potency [9] | Potency [20] | Potency [11] | Potency [12] | Potency [13]

N[C@@H](Cc1ccc(N(CCCl)CCCl)cc1)C(=O)O
active: Potency [1] 18.7 µM | Potency [2] 16.6 µM | Potency [3] 18.7 µM | Potency [4] 10.5 µM | Potency [19] 13.2 µM | Potency [5] 2.96 µM | Potency [6] 20.9 µM | Potency [7] 1.32 µM | Potency [14] 11.8 µM | Potency [15] 13.2 µM | Potency [8] 3.72 µM | Potency [9] 16.6 µM | Potency [10] 16.6 µM | Potency [17] 23.5 µM | Potency [18] 4.69 µM | Potency [11] 5.9 µM | Potency [12] 3.32 µM | Potency [13] 16.6 µM

O=C(O)C(=O)c1cn(Cc2ccccc2)c2ccc(-c3ccc(OC(F)(F)F)cc3)cc12
active: Potency [15] 16.6 µM | Potency [10] 7.43 µM
inactive: Potency [1] | Potency [2] | Potency [3] | Potency [4] | Potency [19] | Potency [8] | Potency [17] | Potency [13]

CN(C)[C@@H]1C(=O)C(C(N)=O)=C(O)[C@@]2(O)C(=O)C3=C(O)c4c(O)cccc4[C@@](C)(O)[C@H]3C[C@@H]12
inactive: Potency [1] | Potency [3] | Potency [4] | Potency [19] | Potency [5] | Potency [6] | Potency [15] | Potency [8] | Potency [10] | Potency [11] | Potency [12]
active: Potency [2] 16.6 µM | Potency [9] 4.18 µM | Potency [18] 8.33 µM

COc1ccc2c(c1OC)CN1CCc3cc4c(cc3C1C2)OCO4 (configuration not stated)
inactive: Potency [12] | Potency [13]
active: Potency [7] 18.7 µM | Potency [14] 16.6 µM | Potency [15] 18.7 µM | Potency [8] 20.9 µM | Potency [9] 18.7 µM | Potency [18] 26.4 µM

CCCC(C)(COC(N)=O)COC(=O)NC(C)C (configuration not stated)
active: viability (% of DMSO) [5] 64.9%
inactive: Potency [1] | Potency [2] | Potency [4] | Potency [19] | Potency [7] | Potency [15] | Potency [8] | Potency [10] | Potency [17] | Potency [11] | Potency [12] | Potency [13]

CC(C)CC(N(C)C)C1(c2ccc(Cl)cc2)CCC1 (configuration not stated)
inactive: Potency [1] | Potency [2] | Potency [3] | Potency [4] | Potency [19] | Potency [6] | Potency [14] | Potency [8] | Potency [10] | Potency [17] | Potency [11] | Potency [12] | Potency [13]

NCC1(CC(=O)O)CCCCC1
inactive: Potency [1] | Potency [2] | Potency [3] | Potency [4] | Potency [19] | Potency [7] | Potency [14] | Potency [15] | Potency [9] | Potency [10] | Potency [12]

CN1CCN(C(=O)O[C@H]2c3nccnc3C(=O)N2c2ccc(Cl)cn2)CC1
inactive: Potency [1] | Potency [4] | Potency [19] | Potency [6] | Potency [7] | Potency [15] | Potency [8] | Potency [10] | Potency [17] | Potency [12] | Potency [13]
